Screens from PubChem BioAssay.
This is a sample that favours compounds with a hit; in the whole collection about 2.7% have one here.
ERG-DNA inh: qHTS for Small Molecule Inhibitors of the ERG Ets/DNA interaction | hit rate 0.028% among 370,000 | Potency, µM (series often up to 76.9 µM), usual class: inhibitors | fluorescence polarization, His-ERG Ets domain / labelled DNA | AID 624246, 2012; active = well fitted inhibition curve with a large enough effect in the polarisation, with a control signal flat; inconclusive = small, poorly fitted or top-dose-only effect, or effect the other way, or a change in a side signal; inactive = no such curve, though single readings can be large or run the other way; the % refers to the polarisation;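 note: polarization taken with two DNA probes labelled with fluorescein and Texas red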
Target sequence (P11308 whole entry, looked up, the tested form may be a part): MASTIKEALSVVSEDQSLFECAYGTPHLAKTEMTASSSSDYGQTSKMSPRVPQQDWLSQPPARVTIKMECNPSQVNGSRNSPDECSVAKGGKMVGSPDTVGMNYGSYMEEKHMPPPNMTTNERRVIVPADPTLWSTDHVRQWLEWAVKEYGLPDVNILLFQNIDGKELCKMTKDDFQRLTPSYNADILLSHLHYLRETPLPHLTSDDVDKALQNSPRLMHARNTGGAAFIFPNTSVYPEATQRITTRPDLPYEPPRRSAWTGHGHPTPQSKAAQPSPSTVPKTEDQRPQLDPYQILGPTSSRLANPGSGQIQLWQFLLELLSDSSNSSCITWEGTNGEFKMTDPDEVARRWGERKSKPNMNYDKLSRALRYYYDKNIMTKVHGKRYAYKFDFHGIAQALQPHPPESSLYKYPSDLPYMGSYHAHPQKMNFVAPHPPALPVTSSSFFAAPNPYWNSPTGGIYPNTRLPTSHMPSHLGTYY
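His-tagged ERG Ets domain (1 uM in the protein solution; 300mM KCl, 50mM Tris-HCl, 1mM EDTA, 1mM DTT, pH 7.5) received compound, then a probe mix of 5 nM fluorescein-DNA and 100nM Texas-615-DNA. Fluorescence polarization was read for both dyes.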
LDHA block: qHTS assay for inhibitors of human lactate dehydrogenase | AID 1347041, 2019 | activity change, % (values are at about 110 or 230 µM) | hit rate 0.15% among 480,000 | L-lactate dehydrogenase A chain (Homo sapiens), P00338 | purified LDHA, NADH/diaphorase-resazurin fluorescence; stronger effect = lower value; in the data active = activity change below about -30%; inconclusive = mostly about -25% to -30%
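Resorufin fluorescence (ex540/em590), read at 0 and 20 min after diaphorase/resazurin addition, reports the NADH left after a 5 min room-temperature reaction of 2 nM human LDH5 with 0.06 mM NADH and 0.2 mM pyruvate.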
A549 tox: Nrf2 qHTS screen for inhibitors: counterscreen for cytotoxicity. A549 ARE-Fluc cells, CellTiter-Fluor viability, 18-24 h. Potency, µM (highest dose often 46 µM), actives largely listed as inhibitors. hit rate 0.16% among 390,000
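A549 ARE-Fluc cells in 5% FBS OPTI-MEM, 5000 cells/well, rested 2 h then exposed to compounds in concentration-response for 18-24 h at 37 °C. Viability by CellTiter-Fluor fluorescence (Ex 405/Em 525) after 30 min; luciferase luminescence (BugLite, 15 min, RT) read afterwards.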
Nrf2 activator: qHTS of Nrf2 Activators. AID 624171, 2012. hit rate 0.31% among 410,000. AREc32 ARE-luciferase reporter (MCF7-derived line), luminescence, 24 h. Potency, µM (series often up to 46.1 µM), usual class: activators; note: nearly all actives have a fitted effect of over 65% in size
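Reporter line AREc32 (ARE-Fluc), seeded overnight in OPTI-MEM with 5% FBS; compound pin-transferred, 24 hr at 37 deg C, 5% CO2; luminescent read-out.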
12-LOX inh: Primary qHTS assay for inhibitors of human arachidonate 12S-lipoxygenase (ALOX12): Round 2. Polyunsaturated fatty acid lipoxygenase ALOX12 (Homo sapiens), P18054. purified 12hLO, xylenol orange hydroperoxide absorbance. Potency, µM (series often up to 108 µM), most hits filed as inhibitors. hit rate 1.1% among 580,000
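Purified human 12hLO at 150 nM in 25 mM Hepes, 0.01% Triton X-100, pH 7.0, preincubated 15 min at room temperature with compound. Reaction started with 40 uM arachidonic acid, 30 min at room temperature. Hydroperoxide measured by Fe-xylenol orange, 573/405 nm absorbance ratio.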
Nrf2 inh: Nrf2 qHTS screen for inhibitors; A549 ARE-Fluc reporter, luciferase luminescence, 18-24 h; Potency, µM (titrated, usually from 46 µM), actives largely listed as inhibitors; AID 504444, 2011; hit rate 2.1% among 360,000; note: nearly all actives have a fitted effect of over 60% in size
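In this cell-based qHTS, ARE-driven firefly luciferase in A549 cells reports Nrf2 activity; the luminescent signal after BugLite lysis is the measured value, with a prior CellTiter-Fluor read for cell health.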
A number is an active result. Unless noted, calls come from the whole dose curve; as a rule, active = well fitted curve in the direction sought with a large enough effect; inconclusive = small, poorly fitted or top-dose-only effect, or another doubt; inactive = no such curve, though single readings can be large; an effect the other way counts as inactive or inconclusive.

Screening O=C(COc1ccccc1-c1nc(-c2ccccc2)no1)Nc1ccccc1[N+](=O)[O-] returned ERG-DNA inh inactive, LDHA block inactive, A549 tox inactive, Nrf2 activator inactive, 12-LOX inh inactive and Nrf2 inh 18.4µM.
For O=C(CCN1CCN(c2cnccn2)CC1)Nc1ccccc1Cl the results were LDHA block inactive and 12-LOX inh inactive.
Screening CCN1CCN(C(c2ccc(C(F)(F)F)cc2)c2ccc3cccnc3c2O)CC1 (configuration not stated) returned ERG-DNA inh inactive, LDHA block inactive, A549 tox inactive, Nrf2 activator inactive, 12-LOX inh 8.9µM and Nrf2 inh inconclusive.
Screening CCCc1cc(=O)n2c([nH]c3ccccc32)c1C#N returned LDHA block inactive, A549 tox inactive, Nrf2 activator inactive, 12-LOX inh inactive and Nrf2 inh 15µM.
Screening Cc1ccc(C)c(NC(=O)C2=Cc3sc4c(c3CS2)CCCC4)c1 returned LDHA block inactive and 12-LOX inh 17.8µM.
`Cc1oc2cc(OCC(=O)N(C)C3CCS(=O)(=O)C3)ccc2c(=O)c1Oc1ccccc1` (configuration not stated) gave LDHA block inactive and 12-LOX inh inconclusive.
CN(C)S(=O)(=O)N1CCC(Oc2ccc(C(=O)NC3Cc4ccccc4C3)cc2)CC1 was read as ERG-DNA inh inactive, LDHA block inactive, A549 tox inactive, Nrf2 activator inactive, 12-LOX inh inactive and Nrf2 inh inconclusive.
For Cc1ccc(NC(=O)c2sc3nc4c(c(-c5ccco5)c3c2N)CCC4)cc1 the results were ERG-DNA inh inactive, LDHA block inactive, A549 tox inactive, Nrf2 activator inactive, 12-LOX inh inconclusive and Nrf2 inh 18.4µM.
For CC(C)N1C(=O)S/C(=C\c2ccc(-c3ccc(Cl)c(C(=O)O)c3)o2)C1=O the results were ERG-DNA inh inconclusive, LDHA block inactive, A549 tox inconclusive, Nrf2 activator inactive, 12-LOX inh inconclusive and Nrf2 inh inconclusive.
Screening COc1ccc(CC2(CO)CCN(CC3=Cc4cc(Cl)ccc4OC3)CC2)cc1 returned ERG-DNA inh inactive, LDHA block inactive, A549 tox inactive, Nrf2 activator inactive, 12-LOX inh inconclusive and Nrf2 inh 13µM.
`Cc1c(CCC(=O)O)c(=O)oc2cc3occ(C(C)(C)C)c3cc12` gave ERG-DNA inh inactive, LDHA block inactive, A549 tox inactive, Nrf2 activator inactive, 12-LOX inh inactive and Nrf2 inh 18µM.
Screening COc1ccc2[nH]c(CO)cc2c1 returned LDHA block inactive and 12-LOX inh 25µM.
For CC(C)c1nc2oc3c(NCCN(C)C)ncnc3c2c2c1COC(C)(C)C2 the results were LDHA block inactive and 12-LOX inh inactive.
Screening COc1cc(/C=C/C(=O)c2ccc(O)cc2)cc(Cl)c1O returned LDHA block inactive and 12-LOX inh inconclusive.
CC(Oc1ccc2c(-c3ccccc3)cc(=O)oc2c1)C(=O)O (configuration not stated) was read as LDHA block inactive, A549 tox inactive, Nrf2 activator inactive, 12-LOX inh inactive and Nrf2 inh inactive.
`O=[N+]([O-])c1cccc(-c2ccc(/C=N/NC(=S)Nc3ccccc3)o2)c1` gave ERG-DNA inh inactive, LDHA block inactive, A549 tox inactive, Nrf2 activator inactive, 12-LOX inh inactive and Nrf2 inh inactive.
For O=C(Nc1cccc2cccnc12)c1cccs1 the results were LDHA block inactive, A549 tox inactive and Nrf2 inh inconclusive.
For CCOc1ccc(C2C3=C(CCCC3=O)Nc3nc(-c4ccc(Cl)cc4)nn32)cc1 (configuration not stated) the results were LDHA block inactive and 12-LOX inh inactive.
